# Source: PubChem BioAssay
# The list is not random: actives were taken first. Their share in the collection is about 12%.
# Sfp PPTase inh – Sfp phosphopantetheinyl transferase inhibition | 3.5% of 310,000 active | Biochemical Sfp PPTase activity, qHTS | AID 1490 | Potency, µM, inactives show largest response in the series, negative = inhibition, hits mostly inhibitors | Q9F4F7;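 note: the enzyme is Sfp with the accession as filed and its product quenches rhodamine fluorescence; 0% = enzyme reaction without inhibitor and -100% = no enzyme wells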
#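 After 15 min at room temperature with compound, 15 nM Sfp received 5 uM rhodamine-CoA plus 12.5 uM BHQ-2-ybbR (50 mM Hepes pH 7.6, 10 mM MgCl2). Rate came from the fluorescence difference over 30 min, ex 525/em 598 nm.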
# Gal4-VP16 FLuc – counter-screen for ROR gamma inhibitors: Gal4-VP16 reporter; Potency, µM (doses to about 53.6 µM), inactives show top-dose activity, negative = inhibition, hits mostly inhibitors; 3.5% of 310,000 active; AID 2546; Drosophila S2 Gal4-VP16 UAS-luciferase, luminescence, 20 h;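 note: Gal4-VP16 expression switched on by copper sulfate through the metallothionein promoter; nearly all actives have a fitted effect of over 50% in size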
# RORgamma inh – ROR gamma (mouse) transcription inhibition; Potency, µM (doses to about 53.6 µM), for inactives: at the top dose activity change, negative = inhibition, usual class: inhibitors; AID 2551; 5.4% of 310,000 active; Drosophila S2 Gal4-RORgamma UAS-luciferase reporter, 20 h; note: nearly all actives have a fitted effect of over 60% in size
# Target sequence (P51450 whole entry, looked up, the tested form may be a part): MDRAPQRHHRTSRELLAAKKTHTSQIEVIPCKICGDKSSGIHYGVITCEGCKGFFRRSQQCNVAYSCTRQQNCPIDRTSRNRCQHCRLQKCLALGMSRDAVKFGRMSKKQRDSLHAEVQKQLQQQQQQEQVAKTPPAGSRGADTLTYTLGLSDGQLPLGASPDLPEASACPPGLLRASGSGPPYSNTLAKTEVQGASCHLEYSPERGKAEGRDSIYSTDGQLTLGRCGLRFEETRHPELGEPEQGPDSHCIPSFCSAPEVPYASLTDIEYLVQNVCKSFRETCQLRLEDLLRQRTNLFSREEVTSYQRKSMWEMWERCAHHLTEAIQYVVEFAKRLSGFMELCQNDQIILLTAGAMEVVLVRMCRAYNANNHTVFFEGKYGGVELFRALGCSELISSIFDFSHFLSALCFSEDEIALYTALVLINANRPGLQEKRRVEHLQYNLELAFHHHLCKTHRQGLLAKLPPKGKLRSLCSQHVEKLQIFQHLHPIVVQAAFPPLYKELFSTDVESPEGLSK
#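 Luciferase reporter read in Schneider cells carrying Gal4-RORγ (mouse) and UAS-Photinus luciferase; cells given compound 1 h before 700 uM copper sulfate induction, then incubated 20 h at ambient temperature.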
# PLK1 PBD inh – PLK1 (human) polo-box domain binding inhibition; AID 720504; P53350; 2.8% of 360,000 active; Potency, µM, without a hit: max response, negative = inhibition, hits mostly inhibitors; Plk1 PBD binding of FITC phosphopeptide, fluorescence polarization; note: series mostly up to about 57 µM; nearly all actives have a fitted effect of over 65% in size
# ALDH1A1 block – blocks purified human ALDH1A1 activity; 7.3% of 220,000 active; P00352; Potency, µM (doses to about 75.3 µM), inactives show at the highest dose activity, negative = inhibition, most hits filed as inhibitors; Purified ALDH1A1, NADH fluorescence, propionaldehyde substrate; AID 1030; active = well fitted inhibition curve with a large enough effect, not every such curve was filed as active; inconclusive = small, poorly fitted or top-dose-only effect, or another doubt; inactive = no such curve, though single readings can be large or run the other way;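 note: plate controls were no enzyme wells and a reference inhibitor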
# An asterisk follows results filed as active; ? = inconclusive; nt = no result shown; [ ] = dose if it differs, or a comment. Unless noted, calls come from the whole dose curve; as a rule, active = well fitted curve in the direction sought with a large enough effect; inconclusive = small, poorly fitted or top-dose-only effect, or another doubt; inactive = no such curve, though single readings can be large; an effect the other way counts as inactive or inconclusive. Unless noted, % is set by controls: 0 for no effect and ±100 for the full control effect; potency is the fitted concentration of half-maximal effect.
SMILES,Sfp PPTase inh,Gal4-VP16 FLuc,RORgamma inh,PLK1 PBD inh,ALDH1A1 block
CCCCC/C=C\C/C=C\C/C=C\CCCCCCC(=O)O[C@H](COCCCCCCCCCCCCCCCC)COP(=O)([O-])OCC[N+](C)(C)C,-4.7%,-1.6%,-20.7%,nt,-6.5%
Cn1c(SCC(=O)c2ccc(O)c(O)c2)nnc1-c1cccs1,-5.4%,-13.8%,7.1%,-7.3%,nt
Cc1c(Cl)c(-c2n[nH]c(=S)n2-c2ccc(F)cc2)nn1C,-10.1%,-3.6%,12.6µM*,-1.0%,?
COc1cccc(C(=O)N[C@@H](C)C(=O)N2CCC3(CC2)NCCc2[nH]cnc23)c1,0.0%,-3.2%,7.9%,-10.4%,nt
COc1cccc(N2CCN(C(=S)Nc3ccc(C)cc3C)CC2)c1,31.7%,-16.6%,5.62µM*,4.9%,nt
CCN(CC)C(=O)CSc1nc2c(sc(=S)n2Cc2ccco2)c(=O)n1-c1ccccc1,2.4%,0.8%,?,-9.2%,6.31µM*
COc1ccc(/C=C2\CCC(C3CCCC3)C2=O)cc1 (stereo not drawn),9.7%,0.7%,30.0%,-1.6%,nt
Cc1cc(C)c(C)c(S(=O)(=O)N2CCN(C(=O)c3ccco3)CC2)c1C,nt,nt,nt,-8.0%,nt
O=C(c1ccco1)N1CCN(c2ncnc3c2[nH]c2ccc(Cl)cc23)CC1,-28.8%,14.1µM*,3.2%,nt,-3.0%
O=C1c2ccccc2-c2ccc(N=[N+]([O-])c3ccc4c(c3)C(=O)c3ccccc3-4)cc21,nt,nt,nt,nt,7.6%[13.5 µM]
Cc1cccc2cc(CNCC3CCCO3)c(Cl)nc12 (stereo not drawn),-8.3%,-4.2%,9.2%,-17.3%,-6.8%
N#CC(C(=S)Nc1ccccc1)c1nc2ccccc2[nH]1 (stereo not drawn),-4.1%,2.51µM*,1.12µM*,-16.9%,nt
COc1ccc(NC(=S)/N=C(\N)Nc2nc(C)c3ccccc3n2)cc1,10.7%,4.47µM*,1µM*,-8.1%,nt
CSCCNC(=O)C1(C)CCN1C(=O)CCc1ccccc1 (stereo not drawn),nt,nt,nt,-3.3%,nt
S=c1[nH]nc(-c2cc(-c3ccco3)[nH]n2)n1-c1ccccc1,89.1µM*,6.5%,12.6µM*,-17.2%,?
CC[C@]1(c2ccccc2)C(=O)N(C(=O)OC)N1C(=O)OC,-23.1%,-3.2%,-26.5%,10.6µM*,nt
O=C(COc1ccccc1[N+](=O)[O-])N/N=C/c1cccs1,7.1%,15.9%,-43.0%,-2.7%,0.0%
C=CCC1CCCCC1=C(C#N)c1ccccc1 (stereo not drawn),nt,nt,nt,-8.1%,nt
CCOC(=O)CSc1nc2c(c(=O)[nH]c(=O)n2C)n1CCc1ccccc1,3.6%,-3.1%,-26.7%,0.6%,?
Cc1ccc(S(=O)(=O)c2nc(-c3ccccc3Cl)oc2N(C)C)cc1,3.4%,6.5%,?,4.4%,nt
CCOC(=O)C1=C(c2ccccc2)NC(=O)NC1c1ccc(N(C)C)cc1 (stereo not drawn),-23.9%,-5.3%,33.2%,-2.7%,14.1µM*
CC(C)(C)C(=O)[C@@H]1[C@@H]2C(=O)N(C3CCCCC3)C(=O)[C@@H]2[C@H]2c3ccccc3C=CN12,-18.3%,?,?,26.7µM*,20µM*
Cc1ccc(-c2nc3c(c(=O)c4ccccc4n3C)c(=O)n2Cc2ccco2)cc1,3.98µM*,-7.6%,-7.3%,-15.6%,?
CCCCOc1ccccc1C(=O)N(Cc1ccco1)C1CCS(=O)(=O)C1 (stereo not drawn),14.9%,-5.3%,1.6%,-3.1%,nt
O=[N+]([O-])c1cc(S(=O)(=O)Nc2cccc(C(F)(F)F)c2)ccc1-n1nnc2ccccc21,21.4%,1.7%,?,26.7µM*,?
SMILES,Sfp PPTase inh,Gal4-VP16 FLuc,RORgamma inh,PLK1 PBD inh,ALDH1A1 block
Fc1ccc2nc(Nc3nc4c(F)cc(F)cc4s3)sc2c1,-14.5%,6.31µM*,8.91µM*,-4.6%,?
Cc1cccc(C)c1NC(=S)N(c1ccccc1)C(C)C,7.5%,-6.6%,-13.9%,29.9µM*,7.5%
Cc1cc(=O)[nH]c(SCC(=O)O)c1C#N,15.3%,-3.8%,-9.8%,-2.5%,-7.2%
COc1ccc(N(CC(=O)Nc2cc(C)cc(C)c2)S(=O)(=O)c2ccccc2[N+](=O)[O-])c(OC)c1,5.9%,-5.0%,-2.2%,-6.5%,-7.1%
FC(F)Oc1ccc(NC(=S)N2CCc3ccccc32)cc1,16.1%,-89.6%,8.91µM*,-10.7%,-5.3%
Cc1ccc2cc(CN(c3cccc(C)c3C)S(=O)(=O)c3ccccc3)c(=O)[nH]c2c1,9.0%,-10.1%,7.3%,-16.0%,nt
c1ccc(-c2csc(NC3=NCCCCC3)n2)cc1,0.1%,6.1%,-13.8%,-5.4%,-2.2%
CC1(C)CC(=O)C(=CN2CCN(C(=O)c3ccco3)CC2)C(=O)C1,-24.8%,-3.5%,5.7%,-27.2%,22.4µM*
S=c1[nH]nc(-c2ccncc2)n1/N=C/C=C/c1ccco1,44.7µM*,2.5%,?,?,?
O=C(C1CCN(S(=O)(=O)N2CCOCC2)CC1)N1CCN(Cc2ccc3c(c2)OCO3)CC1,17.5%,-6.5%,1.8%,-10.9%,-4.7%
O=C(O)c1[nH]c(=O)[nH]c(=O)c1CN1CCCCC1,nt,nt,nt,nt,8.9%[13.5 µM]
Cn1ncc(Cl)c1C(=O)NC(=S)Nc1sc2c(c1C#N)CCCCC2,?,?,11.2µM*,8.44µM*,?
COc1ccc(C(=O)Nc2ccccc2)cc1[N+](=O)[O-],nt,1.6%,18.3%,nt,20µM*
N#CCCN1CCN(C(=S)c2ccc(-c3ccc(Cl)c(Cl)c3)o2)CC1,50.1µM*,23.2%,1.5%,10.6µM*,?
CCN(CC)c1ccc(/C=c2\sc3nc4ccccc4n3c2=O)c(O)c1,-7.2%,?,-2.7%,-23.1%,?
CCOC(=O)c1c(C)oc2c1c(C(c1cccnc1)N1CCOCC1)c(O)c1ccccc12 (stereo not drawn),?,?,?,6.7µM*,7.08µM*
COCCn1c(=O)c2cc3c(=O)n(CCOC)c(=O)c3cc2c1=O,20.0%,9.4%,-5.2%,-5.2%,17.8µM*
S=c1[nH]nc(-c2c[nH]c3ccccc23)o1,-14.0%,7.4%,11.5%,?,nt
CCC1CC=CC2C1C(=O)N(Cc1ccccc1)C2c1ccc(C(F)(F)F)cc1 (stereo not drawn),10.8%,?,22.7%,nt,nt
Nc1nonc1C(=O)NCCNCc1cc(Br)ccc1OCc1ccccc1F,?,3.98µM*,?,-4.8%,-1.0%
O=C(NCC1CCCO1)c1ccccc1NC(=O)c1cccc2ccccc12 (stereo not drawn),0.8%,10.3%,18.9%,-7.0%,?
COc1ccc2nc(N/C(N)=N/S(C)(=O)=O)nc(C)c2c1,11.2%,5.4%,-4.5%,-16.9%,nt
Cc1ccc(C(=O)O)cc1NC(=S)NC(=O)c1ccc(-c2ccccc2)cc1,-6.7%,-10.6%,-17.2%,?,14.1µM*
CC(C)(C)c1ccc(-n2ncc3c2CCCC3NC(=O)CCN2CCCCC2=O)cc1 (stereo not drawn),-3.1%,?,?,-2.9%,nt
Oc1c(Cl)cc(Cl)c2c1NCCC2,15.8µM*,5.01µM*,3.16µM*,4.74µM*,5.01µM*
